Several values for one entry are separate records, joined by “and”; a condition that tells them apart may be missing. Identical values can stand only once. Results filed as inconclusive are left out. Where a call stands in place of a potency, no number is given. The source holds several records for some structures; these can differ, active in one and inactive in another. Activity calls are given as the source filed them. Calls come from the whole dose curve.
Potency is the fitted concentration of half-maximal effect.

The nature of the experiment: Nuclear factor erythroid 2-related factor 2/antioxidant responsive element (Nrf2/ARE) small molecule agonists: luciferase reporter gene qHTS assay in human keratinocytes (AID 1919969). Note: nearly all actives have a fitted effect of over 35% in size. Conditions: KeratinoSens HaCaT ARE-luciferase, luminescence, 24 h; series mostly up to 92.4 µM. An excerpt:
National Center for Advancing Translational Sciences [NCATS]
Division of Preclinical Innovation [DPI]
U.S. Environmental Protection Agency [EPA]
National Institutes of Environmental Health Sciences [NIEHS]
National Toxicology Program [NTP]
U.S. Food and Drug Administration [FDA]
Oxidative stress has been implicated in the pathogenesis of a variety of diseases ranging from cancer to neurodegeneration. The antioxidant response element (ARE) signaling pathway plays an important role in the amelioration of oxidative stress. The KeratinoSens (Givaudan, Switzerland) is an in vitro test method which quantifies luciferase induction as a measure of activation of Keap1-Nrf2-antioxidationt/electrophile response element (ARE) dependant pathway in HaCaT human keratinocytes stably transfected with a selectable plasmid. The KeratinoSens assay is a cell-based assay with a reporter cell line to detect potential skin sensitizers by their ability to induce the Nrf2/ARE-response. The activation of the report gene under culture conditions can be detected by ONE-Glo Luciferase Assay System (Promega, Madison, WI). This cell line has been used to screen the Tox21 10K compound library to identify agonists that induce oxidative stress. The cytotoxicity of the Tox21 compound library against the KS-ARE cell line was tested in parallel by measuring the cell viability using CellTiter- Fluor assay system (Promega, Madison, WI) in the same wells.
HaCaT derived cell line KeratinoSens were dispensed at 1,500 cells/5uL/well in 1536-well white wall/solid bottom plates using a Multidrop Combi (ThermoFisher Scientific, Waltham, MA) dispenser. After the assay plates were incubated at 37 C/5% CO2 for 5 h, 23 nL of compounds dissolved in DMSO, positive controls or DMSO only was transferred to the assay plate by a pintool workstation (Kalypsys, San Diego, CA). The plates were incubated at 37 C/5% CO2 for 23 h, followed by addition of 1uL/well of CellTiter-Fluor reagent into the assay plates using a Flying Reagent Dispenser (Aurora Discovery, San Diego, CA) for cell viability readout that measures cytotoxicity. After 1 h incubation at 37 C/5% CO2 the fluorescence intensity was measured using a ViewLux (PerkinElmer, Shelton, CT) plate reader. Then 4uL/well of One-Glo were added using a Flying Reagent Dispenser. After the plates were incubated at room temperature for 30 min, the luminescence intensity in the assay plates was measured using ViewLux plate reader.
Background: Reporter assays use an easily measured gene product as a stand-in for the process of interest.
As to `CCCCOCCOCCOC(=O)CCCCC(=O)OCCOCCOCCCC`, the Potency result was “inactive”. Take `Nc1ccc(N=Nc2ccccc2)c(N)n1`: the Potency is 1.73 µM (active) and 2.73 µM (active) and 2.37 µM (active). In the case of `CC(C)(C)CC(C)(C)c1ccc(O)c(-n2nc3ccccc3n2)c1`, the Potency entry is “inactive”. As for `Cc1ccccc1C(N)=O`, the entry is “inactive”; as for `CC(C)CCCCCOC(=O)CS`, “inactive”.

For `C/C=C(\C)C(=O)OCc1ccccc1`, the Potency result was “inactive”. As for `O=C(O)c1cc(=O)[nH]c(=O)[nH]1`, the entry is “inactive”. As for `C=C(C)[C@@H]1CCC2=CCC[C@@H](C)[C@]2(C)C1`, the entry is “inactive”; as for `CCC(C)C(=O)OCCc1ccccc1` (stereo not given), “inactive”. The value for `Cc1ccc(C(C)(C)O)cc1` was “inactive”. On to `COC(=O)c1c(Cl)c(Cl)c(C(=O)OC)c(Cl)c1Cl`, for which the Potency is 30.6 µM (active). As for `CC/C=C\C#N`, the entry is “inactive”; as for `N[C@@H](Cc1c[nH]c2ccc(O)cc12)C(=O)O`, “inactive”.

With `CCCCCCCCC(=O)OCC`, the Potency entry is “inactive”. With `CC1COc2ccccc2N1C(=O)C(Cl)Cl` (stereo not given), the Potency is 21.6 µM (active).

With `Cc1ccc(S(=O)(=O)NC2CCCCC2)cc1`, the Potency entry is “inactive”. The value for `COc1ccc2cc3[n+](cc2c1OC)CCc1cc2c(cc1-3)OCO2` was “inactive”; that for `CC(=O)C1(C)CC2=C(CCCC2(C)C)CC1C` (stereo not given) was “inactive”. Consider `O=[Si]=O`, for which the Potency result was “inactive”.

Take `CCC1CCCCC1`: the Potency entry is “inactive”. The value for `O=C(O[C@@H]1Cc2c(O)cc(O)cc2O[C@@H]1c1cc(O)c(O)c(O)c1)c1cc(O)c(O)c(O)c1` was “inactive”.

In the case of `CC(=O)c1cccc([N+](=O)[O-])c1`, the Potency result is “inactive”.

As to `CC1(C)[C@H](C(=O)OCc2cccc(Oc3ccccc3)c2)[C@@H]1C=C(Cl)Cl`, the Potency result is “inactive”.

In the case of `CC(C=O)c1ccccc1` (stereo not given), the Potency result was “inactive”. The value for `Nc1ccc(O)cc1` was 28.4 µM (active). For `c1ccc2ncccc2c1`, the Potency result is “inactive”. In the case of `CC1COc2ccccc2N1` (stereo not given), the Potency was 54.5 µM (active). The value for `C/C=C/C(=O)CCCC` was “inactive”; that for `COc1nc(N)nc2nc[nH]c12` was “inactive”. As for `OC1CCCC1`, the entry is “inactive”; as for `CC(C)(C)c1ccc(CCC=O)cc1`, “inactive”. For the molecule `CCCCC(C)C(=O)O` (stereo not given), the Potency result is “inactive”. As for `CCN(CCO)c1cccc(C)c1`, the entry is “inactive”.

Regarding `CC(=O)c1ccc2ccccc2c1`, the Potency entry is “inactive”. As for `C=CCCCCCCCC`, the Potency result was “inactive”.

Consider `CC(C)(C)OCC1CO1` (stereo not given), for which the Potency result is “inactive”. For the molecule `ON=C1CCCCC1`, the Potency entry was “inactive and 68.6 µM (active)”. As for `Cc1ccc(C(C)C)cc1O`, the entry is “inactive”; as for `CC(=O)CCC(C)C`, “inactive”; as for `COc1ccc(-c2coc3cc(O)cc(O)c3c2=O)cc1`, “inactive”.

Source of the values: PubChem BioAssay (Tox21).
